Source: PubChem BioAssay (NCI)
About 79,000 compounds went through this panel and 15% of them were active in at least one assay; those are over-represented in the sample as a whole. Activity calls are given as the source filed them. Rule as the data show it: active = growth inhibition above about 70%; inactive = the rest.

Legend:
[1] = NCI Yeast Anticancer Drug Screen. Data for the rad52 strain (AID 147);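 also: 0% = growth of vehicle-treated control cultures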; settings: S. cerevisiae rad52 mutant growth inhibition, active compounds read high
Procedure, shortened: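 Vehicle-treated cultures served as the reference for growth inhibition of compound-exposed yeast bearing a DNA repair mutation.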

[2] = NCI Yeast Anticancer Drug Screen. Data for the wt1 strain (AID 149);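 also: 0% = growth of vehicle-treated wt1 cultures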; settings: S. cerevisiae wt1 strain (SPY 50644) growth inhibition, active compounds read high
Procedure, shortened: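 Measured: growth of wt1 yeast under compound versus vehicle treatment, reported as inhibition.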

[3] = NCI Yeast Anticancer Drug Screen. Data for the rad50EPP+ strain (AID 151);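 also: 0% = growth of vehicle-treated control cultures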; settings: S. cerevisiae rad50 mutant strain, active compounds read high
Procedure, shortened: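 In this screen, rad50EPP+ yeast were exposed to compounds. Growth inhibition was scored against vehicle-treated controls.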

[4] = NCI Yeast Anticancer Drug Screen. Data for the mgt1 strain (AID 153); settings: S. cerevisiae mgt1 mutant growth inhibition, active compounds read high
Procedure, shortened: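 mgt1 strain exposed; growth vs vehicle control recorded as inhibition.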

[5] = NCI Yeast Anticancer Drug Screen. Data for the rad50 strain (AID 155);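 also: 0% = growth of vehicle-only cultures of the same strain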; settings: S. cerevisiae rad50 strain growth inhibition, active compounds read high
Procedure, shortened: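 Growth of the mutant yeast was measured after compound exposure and referenced to vehicle-treated cultures.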

[6] = NCI Yeast Anticancer Drug Screen. Data for the mec2-1 strain (AID 157); settings: S. cerevisiae mec2-1 strain, active compounds read high
Procedure, shortened: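 Vehicle-treated cultures served as reference for growth inhibition of compound-exposed mec2-1 yeast.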

[7] = NCI Yeast Anticancer Drug Screen. Data for the rad14 strain (AID 159);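 also: 0% = growth of vehicle-treated control cultures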; settings: S. cerevisiae rad14 strain growth inhibition, active compounds read high
Procedure, shortened: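 Here, inhibition of yeast growth was measured after compound exposure, using a strain with a genetic defect in DNA damage repair and vehicle-treated cultures as the reference.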

[8] = NCI Yeast Anticancer Drug Screen. Data for the sgs1 mgt1 strain (AID 161);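 also: 0% = growth of cultures given vehicle only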; settings: S. cerevisiae sgs1 mgt1 strain, active compounds read high
Procedure, shortened: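 Test agents were incubated with a DNA-repair-mutant yeast strain. Growth was then read and compared against vehicle-treated controls.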

[9] = NCI Yeast Anticancer Drug Screen. Data for the cln2 rad14 strain (AID 165);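 also: 0% = growth equal to vehicle treated cultures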; settings: S. cerevisiae cln2 rad14 strain, active compounds read high
Procedure, shortened: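 Each compound was tested on cln2 rad14 yeast. Inhibition of growth was calculated against vehicle-exposed controls.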

[10] = NCI Yeast Anticancer Drug Screen. Data for the bub3 strain (AID 167); settings: S. cerevisiae bub3 mutant strain, active compounds read high
Procedure, shortened: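 Whole-cell yeast assay. The mutant strain was incubated with compounds, and growth inhibition was determined by comparison with vehicle-treated cells.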

[11] = NCI Yeast Anticancer Drug Screen. Data for the wt2 strain (AID 169);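 also: 0% = growth of vehicle-treated yeast cultures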; settings: S. cerevisiae wt2 strain growth inhibition, active compounds read high
Procedure, shortened: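 Inhibition of yeast growth was determined after compound treatment, normalised to controls receiving only vehicle.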

[12] = NCI Yeast Anticancer Drug Screen. Data for the mlh1 strain (AID 171);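 also: 0% = growth of vehicle-treated control cultures of the same strain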; settings: S. cerevisiae mlh1 strain growth inhibition, active compounds read high
Procedure, shortened: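 Vehicle-normalised growth inhibition of a repair- or checkpoint-altered yeast strain following compound treatment.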

[13] = NCI Yeast Anticancer Drug Screen. Data for the sgs1 strain (AID 173);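 also: 0% = growth of vehicle-only control cultures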; settings: S. cerevisiae sgs1 mutant, active compounds read high
Procedure, shortened: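 Screen format: yeast with repair or checkpoint alterations, compound exposure, growth read relative to vehicle.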

[14] = NCI Yeast Anticancer Drug Screen. Data for the mlh1 rad18 strain (AID 175); settings: S. cerevisiae mlh1 rad18 strain growth inhibition, active compounds read high
Procedure, shortened: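 Vehicle-treated cultures served as the reference for growth inhibition in a yeast strain carrying DNA damage repair alterations exposed to each compound.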

[15] = NCI Yeast Anticancer Drug Screen. Data for the rad18 strain (AID 177); settings: S. cerevisiae rad18 mutant growth inhibition, active compounds read high
Procedure, shortened: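 Test articles were incubated with altered yeast defective in DNA damage repair. Results are given as inhibition of growth versus vehicle.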

[16] = NCI Yeast Anticancer Drug Screen. Data for the CLN2oe strain (AID 163);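 also: 0% = growth of vehicle-only control cultures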; settings: S. cerevisiae CLN2oe strain, active compounds read high
Procedure, shortened: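 Inhibition relative to vehicle-treated yeast is reported. Cells: strain with genetic alteration in cell-cycle control, grown with compound.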

[17] = at 5.0 µM (retest, dose inferred, filed as 0.5)
[18] = at 50.0 µM (retest, dose inferred, filed as 5.0)

Measured: growth inhibition

COc1ccc(N=N/C(=N\NC(=O)c2cc(Br)ccc2O)c2ccc(N(CCC#N)CCC#N)cc2OC)cc1
active: [1]; at 100.0 µM 71% | [5]; at 100.0 µM 82% | [13]; at 100.0 µM 71%
inactive: [1]; at 1.2 µM 29% | [1]; at 3.7 µM 44% | [1]; at 11.0 µM 44% | [1]; at 33.0 µM 57% | [2]; at 1.2 µM 15% | [2]; at 3.7 µM 17% | [2]; at 11.0 µM 9% | [2]; at 33.0 µM 5% | [2]; at 100.0 µM 51% | [3]; at 1.2 µM -4% | [3]; at 3.7 µM -7% | [3]; at 11.0 µM -11% | [3]; at 33.0 µM -19% | [3]; at 100.0 µM 24% | [4]; at 1.2 µM 33% | [4]; at 3.7 µM 35% | [4]; at 11.0 µM 24% | [4]; at 33.0 µM 46% | [4]; at 100.0 µM 69% | [5]; at 1.2 µM 46% | [5]; at 3.7 µM 43% | [5]; [17] 20% | [5]; at 11.0 µM 49% | [5]; at 33.0 µM 59% | [5]; [18] 25% | [5]; at 50.0 µM 45.1% | [6]; at 1.2 µM -4% | [6]; at 3.7 µM -6% | [6]; [17] 22% | [6]; at 11.0 µM -8% | [6]; at 33.0 µM 13% | [6]; [18] 24% | [6]; at 50.0 µM 43.4% | [6]; at 100.0 µM 31% | [7]; at 1.2 µM 33% | [7]; at 3.7 µM 26% | [7]; at 11.0 µM 21% | [7]; at 33.0 µM 3% | [7]; at 100.0 µM 45% | [8]; [17] -8% | [8]; [18] 69% | [8]; at 50.0 µM 8.9% | [9]; [17] -4% | [9]; [18] 32% | [9]; at 50.0 µM 30.9% | [10]; at 1.2 µM 28% | [10]; at 3.7 µM 14% | [10]; [17] 19% | [10]; at 11.0 µM 16% | [10]; at 33.0 µM 49% | [10]; [18] 69% | [10]; at 50.0 µM 43.4% | [10]; at 100.0 µM 68% | [11]; at 1.2 µM -20% | [11]; at 3.7 µM -11% | [11]; at 11.0 µM -15% | [11]; at 33.0 µM -9% | [11]; at 100.0 µM 65% | [12]; at 1.2 µM 33% | [12]; at 3.7 µM 35% | [12]; at 11.0 µM 24% | [12]; at 33.0 µM 46% | [12]; at 100.0 µM 69% | [13]; at 1.2 µM 34% | [13]; at 3.7 µM 37% | [13]; at 11.0 µM 33% | [13]; at 33.0 µM 42% | [14]; [17] 20% | [14]; [18] 26% | [14]; at 50.0 µM 65.4% | [15]; at 1.2 µM 14% | [15]; at 3.7 µM 20% | [15]; at 11.0 µM 18% | [15]; at 33.0 µM 33% | [15]; at 100.0 µM 49%

CO[C@@]12[C@H](COC(N)=O)C3=C(C(=O)C(C)=C(N)C3=O)N1C[C@@H]1N[C@@H]12
inactive: [1]; at 1.2 µM 7% | [1]; at 3.7 µM 19% | [1]; at 11.0 µM 55% | [2]; at 1.2 µM 1% | [2]; at 3.7 µM 2% | [2]; at 11.0 µM 9% | [2]; at 33.0 µM 30% | [2]; at 100.0 µM 62% | [3]; at 1.2 µM -4% | [3]; at 3.7 µM 5% | [3]; at 11.0 µM 25% | [3]; at 33.0 µM 63% | [4]; at 1.2 µM -2% | [4]; at 3.7 µM 2% | [4]; at 11.0 µM 11% | [4]; at 33.0 µM 33% | [5]; at 1.2 µM 1% | [5]; at 3.7 µM 14% | [5]; [17] 23% | [5]; at 11.0 µM 38% | [5]; at 50.0 µM 65.3% | [6]; at 1.2 µM 1% | [6]; at 3.7 µM 13% | [6]; [17] 25% | [6]; at 11.0 µM 29% | [6]; at 50.0 µM 63.9% | [7]; at 1.2 µM 6% | [7]; at 3.7 µM 17% | [7]; at 11.0 µM 39% | [8]; [17] 22% | [8]; [18] 68% | [8]; at 50.0 µM 50.8% | [16]; at 1.2 µM -3% | [16]; at 3.7 µM 0% | [16]; at 11.0 µM 7% | [16]; at 33.0 µM 38% | [9]; [17] 7% | [9]; [18] 57% | [9]; at 50.0 µM 48.8% | [10]; at 1.2 µM 1% | [10]; at 3.7 µM 3% | [10]; [17] 29% | [10]; at 11.0 µM 7% | [10]; at 33.0 µM 26% | [10]; [18] 49% | [10]; at 50.0 µM 25.4% | [10]; at 100.0 µM 67% | [11]; at 1.2 µM -1% | [11]; at 3.7 µM 4% | [11]; at 11.0 µM 15% | [11]; at 33.0 µM 51% | [12]; at 1.2 µM 1% | [12]; at 3.7 µM 7% | [12]; at 11.0 µM 21% | [12]; at 33.0 µM 55% | [13]; at 1.2 µM 3% | [13]; at 3.7 µM 11% | [13]; at 11.0 µM 36% | [15]; at 1.2 µM 20% | [15]; at 3.7 µM 60%
active: [1]; at 33.0 µM 83% | [1]; at 100.0 µM 92% | [3]; at 100.0 µM 83% | [4]; at 100.0 µM 79% | [5]; at 33.0 µM 76% | [5]; [18] 72% | [5]; at 100.0 µM 91% | [6]; at 33.0 µM 74% | [6]; [18] 80% | [6]; at 100.0 µM 91% | [7]; at 33.0 µM 76% | [7]; at 100.0 µM 89% | [16]; at 100.0 µM 85% | [11]; at 100.0 µM 86% | [12]; at 100.0 µM 84% | [13]; at 33.0 µM 71% | [13]; at 100.0 µM 90% | [14]; [17] 72% | [14]; [18] 92% | [14]; at 50.0 µM 71.7% | [15]; at 11.0 µM 84% | [15]; at 33.0 µM 93% | [15]; at 100.0 µM 94%
